# Values without a mark were called inactive. Calls of active or inactive are those of the source. No stated cut-off is given here; in the data, active means fold change permeability below about 0.7 or above about 1.3; inactive means in between.
# Assay: compounds altering in vitro BBB leakiness – cell-based, FITC-avidin fluorescence, HTS, primary screen (AID 1963498); further: test concentration not given here
# Conditions: brain endothelial barrier, actives lie on both sides
row,SMILES,fold change permeability
1,Cc1cccc(C#Cc2ccccc2)n1,0.9
2,O=C1NC(=O)C(Cc2ccc3cc(OCc4ccccc4F)ccc3c2)S1 (centres undefined),1.3 (active)
3,c1ccc(-c2cnn3cc(-c4ccc(OCCN5CCOCC5)cc4)cnc23)cc1,1.2
4,O=C1Nc2nc(-c3c(O)cccc3OCC3CC3)cc([C@@H]3CCCNC3)c2CO1,1.6 (active)
5,O=c1cc(-c2ccccc2)oc2c(O)c(O)ccc12,1.5 (active)
6,NC(=O)CC[C@H](N)C(=O)O,0.8
7,COc1cc2c(CCNC(C)=O)c[nH]c2cc1O,1.1
8,C[C@H](NC(=O)CNC(=O)c1cccc(Cl)c1)c1ccccc1,1.1
9,C=CCN1CCc2c(cc(O)c(O)c2Br)[C@@H](c2ccccc2)C1,1
10,O=C(Nc1nc2ccccc2n1CCN1CCOCC1)c1cccc([N+](=O)[O-])c1,1.9 (active)
11,NC(=Nc1ccc(OCCCCCOc2ccc(N=C(N)c3ccccc3)cc2)cc1)c1ccccc1,1
12,COC1=C(OC)C(=O)c2ccccc2C1=O,1.4 (active)
13,CCN(CC)CCNC(=O)c1cc(Cl)c(N)cc1OC,0.9
14,O=C(O)/C=C1\CCCc2ccccc2C1O (centres undefined),0.8
15,Cc1ccc(C2Nc3ccccc3C(=O)N2c2ccccc2)s1 (centres undefined),1.3 (active)
16,CN1[C@@H](CC(=O)c2ccccc2)CCC[C@H]1C[C@H](O)c1ccccc1,1.3 (active)
17,Cc1cccc(-c2[nH]ncc2-c2ccc3ncccc3n2)n1,0.7 (active)
18,S=C(S)N1CCCC1,1
19,COc1ccccc1CNCCCCCCNCCCCCCCCNCCCCCCNCc1ccccc1OC,0.8

# Source: PubChem BioAssay
